Records with an inconclusive call do not appear. A call without a number means that no potency is given here. Calls of active or inactive are those of the source. Calls come from the whole dose curve; as a rule, active = well fitted inhibition curve with a large enough effect; inconclusive = small, poorly fitted or top-dose-only effect; inactive = flat fitted curve, though single readings scatter.
What follows are molecules tested against Aldehyde dehydrogenase, mitochondrial (Homo sapiens) (UniProt P05091) (assay: qHTS for Inhibitors of the Aldehyde Dehydrogenase Family (ALDH2) Primary screen (AID 2061308; note: nearly all actives have a fitted effect of over 55% in size)). Conditions: ALDH2 enzyme inhibition qHTS, 1536-well; series mostly up to 56 µM.

Row | Compound | Potency | activity change, negative = inhibition
1 | C=C(C(=O)O)C1CCC2(C)CCC(O)C(C)(O)C2C1 (stereo unspecified) | inactive | 
2 | C=C1C(OC(C)=O)C(=O)C2C(C)(C)C(OC(C)=O)CCC2(C)C1CC(OC(C)=O)/C(C)=C/COC(C)=O (stereo unspecified) | inactive | 
3 | C=CC(C)(O)CC/C=C(\C)C(=O)OC1C(O)C(CO)OC(OC(=O)C23CCC(C)(C)CC2C2=CCC4C5(C)CCC(OC6OC(COC7OCC(OC(C)=O)C(O)C7OC7OC(COC(C)=O)C(O)C(O)C7OC(C)=O)C(O)C(O)C6OC6OCC(O)C(O)C6O)C(C)(C)C5CCC4(C)C2(C)C(O)C3O)C1OC1OCC(OC2OCC(O)C(OC3OCC(O)C(O)C3O)C2O)C(O)C1O (stereo unspecified) |  | 11.4% [at 11.2 µM] (inactive)
4 | CCc1cc(CC[C@]2(C3CCCC3)CC(O)=C(Cc3nc4nc(C)cc(C)n4n3)C(=O)O2)cc(CC)n1 | inactive | 
5 | CC(=O)c1ccc(OCC(=O)N2CCCCC2)cc1 | inactive | 
6 | C[C@@H]1C[C@H](O[C@@H]2O[C@H](CO[C@@H]3OC[C@](O)(CO)[C@H]3O)[C@@H](O)[C@H](O)[C@H]2O)CC(C)(C)[C@H]1/C=C/[C@@H](C)O | inactive | 
7 | C=C1CC[C@@H]2[C@](C)(CC[C@H](O)[C@@]2(C)CCC=C(C)C)[C@@H]1Cc1c[nH]c2ccccc12 | inactive | 
8 | C/C=C(/C)C(=O)OC1CC(C)(C)CC2C3=CCC4C5(C)CCC(OC6OC(C)C(OC7OC(C(=O)O)C(O)C(OC8OC(CO)C(O)C(O)C8OC8OC(CO)C(O)C(O)C8O)C7O)C(O)C6O)C(C)(C)C5CCC4(C)C3(C)C(OC(=O)/C=C/C=C/C=C/CCC)C(OC(C)=O)C12CO (stereo unspecified) |  | 6.9% [at 11.2 µM] (inactive)
9 | C=CCc1ccc(OC(C)Cc2ccc(OC)c(OC)c2)c(OC)c1 (stereo unspecified) | inactive | 
10 | CC(=O)OC1CC2C(C)(C)C(=O)C=CC2(C)C2CC(=O)C3=C(CCC3C3=CC(O)OC3=O)C12C (stereo unspecified) | inactive | 
11 | CC1C(O)C(O)C2C(C(=O)OCCc3ccc(O)cc3)=COC(O[C@@H]3O[C@H](CO)[C@@H](O)[C@H](O)[C@H]3O)C12 (stereo partly specified) | inactive | 
12 | COc1cc2c(c(OC)c1O)C(c1ccc(O)cc1)C1C(=O)OC3C(COC(=O)C1=C2)OC(CO)(OC1OC(COC(=O)/C=C/c2ccc(OC4OC(C)C(O)C(O)C4O)cc2)C(O)C(O)C1O)C3O (stereo unspecified) | inactive | 
13 | C[C@H]1/C=C/C=C/C=C/C=C/C=C/[C@@H](O)[C@H](C(=O)O)[C@H](O)C[C@H](O)CCC[C@H](O)C[C@H](O)C[C@H](O)[C@@H](C)C(=O)O[C@@H]1C | inactive | 
14 | COc1ccc(C(=O)CC(=O)O)c2c1C=CC(C)(C)O2 | inactive | 
15 | O=C1NC(Cc2c[nH]c3ccccc23)C(=O)NC1Cc1c[nH]c2ccccc12 (stereo unspecified) | inactive | 
16 | CC(=O)O[C@H]1C[C@@H](O)C(C)(C)C2C[C@@H](OC(C)=O)[C@]3(C)C(CC[C@@]4(C)[C@H](c5ccoc5)OC(=O)[C@H]5O[C@]543)[C@]21C (stereo partly specified) | inactive | 
17 | COc1cc(/C=C/C(=O)OC2CC(OC(C)=O)C(OC(C)=O)C3C2CCC2C(=O)OC(c4ccoc4)CC23C)ccc1O[C@@H]1O[C@H](CO)[C@@H](O)[C@H](O)[C@H]1O (stereo partly specified) | inactive | 
18 | CC(C)=CC/C=C(\C)[C@H]1CC[C@]2(C)[C@@H]1[C@H](O)C[C@@H]1[C@@]3(C)CC[C@H](O)C(C)(C)[C@@H]3[C@@H](O[C@@H]3O[C@H](CO)[C@@H](O)[C@H](O)[C@H]3O)C[C@]12C | inactive | 
19 | Cc1ccc(C(=O)N2CCN(c3ccc([N+](=O)[O-])cc3)CC2)cc1Cl | inactive | 
20 | C=CC(C)(CC/C=C(\C)C(=O)OC)OC1OC(COC(=O)CC(C)(O)CC(=O)O)C(O)C(O)C1O (stereo unspecified) | inactive | 
21 | C=C(C)[C@@H]1CC[C@]2(C(=O)O)CC[C@]3(C)C(CCC4[C@]5(C)C(CC[C@]43C)C(C)(C)[C@@H](O)[C@@H]5C(=O)O)C12 (stereo partly specified) | inactive | 
22 | O=S(=O)(NCc1ccccn1)c1ccc(Br)c2ccccc12 | inactive | 
23 | O=C(CCCCc1ccc2ccccc2c1)C(F)(F)F | inactive | 
24 | C[C@@H]1O[C@@H](O[C@H]2[C@@H]3C=CO[C@@H](O[C@@H]4O[C@H](CO)[C@@H](O)[C@H](O)[C@H]4O)[C@@H]3[C@@]3(CO)O[C@@H]23)[C@H](OC(=O)/C=C/c2ccccc2)[C@H](O)[C@H]1O | inactive | 
25 | CC1CCC2(CO)C(C(=O)O)=CCCC2C1(C)CCc1ccoc1 (stereo unspecified) | inactive | 
26 | CC1CCC2(C(=O)O)CCC3(C)C(=CCC4C5(C)CCC(OC(=O)/C=C/c6ccccc6)C(C)(C)C5CCC43C)C2C1C (stereo unspecified) | inactive | 
